Assay results reported in the supplement of paper PMC10338343.
± gives the standard deviation.

tested on: MILI (PIWIL2) piRISC loaded with piRNA #1 (26 nt); assay: pre-steady-state target cleavage rate (min^-1); guide: piRNA #1 5'p-UGAGGUAGUAGGUUGUAUAGUAUCCA; MIWI and MILI are mouse PIWI proteins and EfPiwi is from a freshwater sponge; tags in brackets are library labels; higher = faster piRNA-guided slicing of the target; settings: auxiliary factor: 500 nM mouse GTSF1
Procedure, shortened: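 Sequencing of uncleaved targets, normalised to depth and to weakly complementary targets, was the readout of this Cleave-'n-Seq assay. A transcribed, DNA-blocked target RNA library (0.1 nM) was mixed with 1 nM active affinity-purified piRISC carrying one synthetic guide, with or without 500 nM GTSF1 partner protein, in HEPES–potassium acetate buffer at 33 °C for 0–8 or 0–960 min. Three trials were pooled, k3 was capped at 0.0001 min^-1, and a burst-and-steady-state fit gave the pre-steady-state cleavage rate.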

Sequence	pre-steady-state target cleavage rate
GGAGACCAUACUUUACAAGCUACUACCUCA	0.199 ± 0.017
GGAGACCUAUGAUUACAUCCUACUACCUCA	0.0102 ± 0.0027
GGAGACCUAACUUUACAACCUACUACCACA	0.109 ± 0.024
GGAGAGGAUACUAUACAACCAUACUACCUCA	0.00709 ± 0.0019
GGAGACCUAUGAUUUCAUCCUACUACCUCA	0.0038 ± 0.0025
GGAGACCUAACUAUUCAACCUACUAGCUCA	0.089 ± 0.024
GGAGACCUAUGAUUAACAACCUACUACCUCA	0.00416 ± 0.0022
GGAGAGGAUAGUAAACAACCUACUACCUCA	0.0497 ± 0.011
GGAGACCUAUGAUUACAUCCUUCUACCUCA	0.00314 ± 0.0026
GGAGACCUAUCUAUUACAACCUACUACCUCA	0.0546 ± 0.0098
GGAGACCUAACUAAAGAACCUACUACCUCA	0.0693 ± 0.013
GGAGAGGAUACUAUAGAACCUACUACGUCA	0.0326 ± 0.0058
GGAGACCUAACAAUACAAGCUACUACCUCA	0.22 ± 0.029
GGAGACCUAUGAUUACAUCCUACAACCUCA	0.00871 ± 0.0027
GGAGACCUUACUUUACUACCUACUACCUCA	0.0948 ± 0.01
GGAGACCUAUCUAUAGAAGCUACUACCUCA	0.143 ± 0.019
GGAGUCGAUACUAUAGAACCUACUACCUCA	0.0641 ± 0.0083
GGAGACCUUACUAUACAACCUACAAGCUCA	0.103 ± 0.03
GGAGACCUAUCUAUACAACGUACUACCUGA	0.00689 ± 0.0021
GGAGAGCAUACUAUAGAACCUACUACCUCA	0.142 ± 0.012

Sequence	pre-steady-state target cleavage rate
GGAGACCUAUCUAUAGCAACCUACUACCUCA	0.0831 ± 0.016
GGAGACCAUACAAUACAAGCUACUACCUCA	0.205 ± 0.016
GGAGACCAUACUAUACUACCUUCUACCUCA	0.0171 ± 0.0044
GGAGACCUAACUUUACAACCUACUUCCUCA	0.0099 ± 0.0053
GGAGACCUUACUAUACAACCUAACUACCUCA	0.0162 ± 0.0034
GGAGUGCAUACUAUACAACCAACUACCUCA	0.00672 ± 0.0023
GGAGAGGAUACUAUACAACGAACUACCUCA	0.0031 ± 0.0019
GGAGACCUAUCAUACAACCUACUACCUCA	0.0591 ± 0.0093
GGAGACCUUACUAAUCAACCUACUACCUCA	0.11 ± 0.016
GGAGACGAUACUUUACAUCCUACUACCUCA	0.257 ± 0.016
GGAGACCAUACUAAACUACCUACUACCUCA	0.142 ± 0.013
GGAGACCUAUGUUAUCAACCUACUACCUCA	0.0125 ± 0.0029
GGAGACCUAUGAUAUCAUGGUACUACCUCA	< 0.0001
GGAGACCUUACUAUAGAACCUACUAGCUCA	0.00445 ± 0.0038
GGAGACCUAUCUUUACAUCCUACUACCUCA	0.104 ± 0.013
GGAGACCUAUGAUUACAACCUACUAGCCUCA	0.00776 ± 0.0028
GGAGUCGAUACUAUACAACCUACUACCACA	0.175 ± 0.014
GGAGACCUUACUAUACAACCUACAACGUCA	0.0109 ± 0.0043
GGAGACCUAUCUAUUCAAGCUACUACCUCA	0.196 ± 0.015
GGAGUGGAUACUAUUGAACCUACUACCUCA	0.0784 ± 0.0078
